Potency and outcome data for 16 compounds are collected here from PubChem BioAssay (NCATS).

Inconclusive results are not listed. Activity calls are given as the source filed them. The call rests on the fitted dose curve; in most records, active means well fitted inhibition curve with a large enough effect; inconclusive means small, poorly fitted or top-dose-only effect; inactive means flat fitted curve, though single readings scatter. *1 amine or outer side, *2 acyl side, *3 side chain or, on linkers, in order; H or OH if unused. Where a SMILES comes first, the peptide text is derived from it. Bridges are numbered along the chain shown (N, C = ends). [ ]: non-standard residue; d: D form. The star is where a group is joined. ξ: configuration not given here. ξhTyr(3S-OH,4S-OH,3'-OSO3H) = NC(C(=O)O)[C@H](O)[C@@H](O)c1ccc(O)c(OS(=O)(=O)O)c1; Orn(4R-OH,5R-OH) = O=C([C@H](C[C@@H](O)[C@@H](O)N[*:3])N[*:1])[*:2]; X2 = CCCCCOc1ccc(-c2cc(-c3ccc(C(=O)*)cc3)no2)cc1; X3 = C[C@H]1CN([*:1])C(C(=O)[*:2])[C@H]1O; ξGln(3R-OH) = NC(=O)C[C@@H](O)C(N)C(=O)O; ξPro(4R-OH) = O=C(O)C1C[C@@H](O)CN1; ξThr(3R) = C[C@@H](O)C(N)C(=O)O

System in one test: not listed separately
Put plainly: P-glycoprotein substrates identified in KB-8-5-11 adenocarcinoma cell line, qHTS therapeutic library screen (AID 1346987). Further: nearly all actives have a fitted effect of over 65% in size. Conditions: KB-8-5-11 (P-gp overexpressing) viability, CellTiter-Glo, 72 h; series mostly up to 44.5 µM. The procedure, abridged:
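Compounds are pinned in dose-response onto KB-8-5-11 cells (500 cells/well, colchicine-free medium) and left 72 h at 37 degree C. CellTiter-Glo luminescence then yields AC50 values.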
A general note: Quantitative high-throughput screening tests each substance at several concentrations.
For the compound `CC(C)c1cc2c(c(O)c1O)[C@@]13CCCC(C)(C)C1[C@@H](O)[C@@H]2OC3=O` (some centres not stated), the Potency result was “inactive”.
For `C=C1CCC2(C(=O)OC3OC(CO)C(O)C(O)C3O)CCC3(C)C(=CCC4C5(C)CCC(OC6OC(CO)C(OC7OC(C)C(O)C(O)C7O)C(OC7OCC(O)C(O)C7O)C6O)C(C)(C)C5CCC43C)C2C1` (configuration not stated), the outcome is “inactive [at 9.29 µM]”.
As for `C=C1C2CCC3C(CCC4[C@@]3(C)CCC[C@@]4(C)C(=O)O)(C2)[C@@H]1OC(=O)/C(C)=C\C` (some centres not stated), the Potency result is “inactive”.
Still for that read-out and setting: the result for `COc1ccc(S(=O)(=O)Nc2nc(-c3cccc([N+](=O)[O-])c3)cs2)cc1OC` reads “inactive”.

For another test, the system named is Zika virus NS2B-NS3 protease (linked construct). Put plainly: Confirmatory screen NINDS AMC qHTS for Zika virus inhibitors (AID 1347152). Further: nearly all actives have a fitted effect of over 70% in size. Further: potency means the concentration at half of the fitted maximal effect. The following applies: Purified linked NS2B-NS3, AMC substrate fluorescence; series mostly up to 56.6 µM. The method in brief:
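Linked NS2B-NS3 protease, 1 nM, in 10 mM Tris-HCl pH 8.0, 0.01% Tween 20; compounds preincubated 15 min at room temperature. Nle-KRR-AMC 10 microM (Km 18.3 µM); 15-min fluorescence change (340/450 nm) fitted to 4-parameter Hill.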
`COc1cc(Nc2ccc([N+](=O)[O-])cc2C(=O)O)cc2ccccc12`: the Potency is 15.6 µM (active).
The same measure, in the same setting: then `CCCCCOc1ccc(-c2cc(-c3ccc(C(=O)N[C@H]4C[C@@H](O)[C@@H](O)NC(=O)C5[C@@H](O)[C@@H](C)CN5C(=O)C([C@H](O)CC(N)=O)NC(=O)C([C@H](O)[C@@H](O)c5ccc(O)c(OS(=O)(=O)O)c5)NC(=O)C5C[C@@H](O)CN5C(=O)C([C@@H](C)O)NC4=O)cc3)no2)cc1` (stereo partly drawn) (X2-[Orn(4R-OH,5R-OH)][ξThr(3R)][ξPro(4R-OH)][ξhTyr(3S-OH,4S-OH,3'-OSO3H)][ξGln(3R-OH)][X3]; lactam 1-C), with 21.5 µM (active); and `Cc1ccc2[nH]c(=O)c(C3=NN(C(=O)CCC(=O)O)C(c4ccc(Br)cc4)C3)c(-c3ccccc3)c2c1` (configuration not stated), with 44.1 µM (active); and `COc1cc(/C=C/c2ccccc2)c(C(=O)O)c(O)c1CC=C(C)C`, with 34.3 µM (active).
The same measure, in the same setting: then `COc1cc2c(c(O)c1OC/C=C(\C)CC/C=C(/C)CCC=C(C)C)CN(C(CCC(=O)O)C(=O)O)C2=O` (configuration not stated), with 27.1 µM (active).
The same measure, in the same setting: the result for `C/C=C/C=C/C=C/C(=O)O[C@@H]1[C@@H](OC)C2=C(C(=O)N(C(CCC(=O)O)C(=O)O)C2)[C@@]2(C)CCCC(C)(C)[C@H]12` (some centres not stated) reads 24.2 µM (active); that for `O=C1NC(=O)/C(=C/c2cccc(C(F)(F)F)c2)S1`, 17.5 µM (active); that for `CC1C(O)C(O)C2C(C(=O)OCCc3ccc(O)cc3)=COC(O[C@@H]3O[C@H](CO)[C@@H](O)[C@H](O)[C@H]3O)C12` (some centres not stated), “inactive”.
Take `C/C(=C\CC/C(C)=C/CC[C@]1(C)CCc2cc(O)cc(C)c2O1)CC/C=C(\C)C(=O)O`: the Potency is 19.2 µM (active).
Same read-out and setting: then `Cc1cc(C)c2nc(-c3ccccn3)cc(C(=O)Nc3ccc(S(=O)(=O)Nc4onc(C)c4C)cc3)c2c1`, with 22.1 µM (active); and `O=C(O)C1(c2ccc(-c3ccc(Cl)c(Cl)c3)c(F)c2)CC1`, with 44.1 µM (active).
The same measure, in the same setting: then `COc1cc(C)c(C(=O)OC2C(C)OC(OC3CCC(C)C4C3C=C(C)C3/C(C)=C\CC/C(C)=C/C5(C)C=C(C(=O)O)C(C)CC56OC(=O)/C(=C(\O)C34C)C6=O)C(O)C2O)c(OC)c1` (configuration not stated), with 9.37 µM (active).
Still for that read-out and setting: the result for `C=C1C2CCC3C(CCC4[C@@]3(C)CCC[C@@]4(C)C(=O)O)(C2)[C@@H]1OC(=O)/C(C)=C\C` (some centres not stated) reads 21.5 µM (active).
